An excerpt weighted towards active compounds, which were near 21% of everything screened.
HCMV antiviral: qHTS Assay for inhibitors of the human cytomegalovirus (HCMV); HFF cells, HCMV-luciferase reporter, 72 h; hits give low values; activity change, negative = inhibition, % at 57.5 µM; 4.5% of 410,000 active; in the data active = activity change below about -60%; inconclusive = no clear call, values can overlap the other calls; inactive = above about -39%; note: % is set by controls: 0 for no effect and ±100 for the full control effect
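Two compound doses tested in HFFs infected with HCMV-luciferase, MOI 1 PFU/cell, 72 h at 37C. Lysate luminescence read with OneGlo; data normalized against buffer-only and 10uM Salinomycin inhibitor controls.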
CHX counter: Cycloheximide Counterscreen for Small Molecule Inhibitors of Shiga Toxin; cell reporter, cycloheximide protein synthesis inhibition counterscreen; max response, %; 12% of 300,000 active; in the data active = max response mostly above about 13%, no sharp cut-off; inactive = mostly below about 14%; note: read at 38.3 µM for the half of the compounds with a filed dose; 0% is about no effect
Pf growth 96h: Primary qHTS for delayed death inhibitors of the malarial parasite plastid, 96 hour incubation; Potency, µM (highest dose often 28.7 µM), inactives show at the highest dose activity change, negative = inhibition, usual class: inhibitors; P. falciparum luciferase reporter growth, 96 h; 6.9% of 320,000 active; note: potency is the fitted concentration of half-maximal effect; % is set by controls: 0 for no effect and ±100 for the full control effect
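96 h incubation, 37 C, 5% CO2, of luciferase-reporter P. falciparum-infected RBCs (2% hematocrit, 0.05% parasitemia final) with test compounds; endpoint luminescence.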
HCV inhibitor: qHTS Assay for Inhibitors of Hepatitis C Virus (HCV) | Huh7.5.1 HCVcc-Cre infection, luciferase reporter, 44 h | 3.4% of 340,000 active | Potency, µM (series often up to 41.8 µM), for the others: at the highest dose activity change, negative = inhibition, usual class: inhibitors; note: potency is the fitted concentration of half-maximal effect; % is set by controls: 0 for no effect and ±100 for the full control effect
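Reporter virus HCVcc-Cre (~0.5 moi) infects cells exposed to compound; seeding density 1,000 cells/well with 4 h settling beforehand. Luminescence, 15 sec read, taken 44 h post-infection following a 15 min RT substrate incubation.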
Pf growth 48h: Primary qHTS for delayed death inhibitors of the malarial parasite plastid, 48 hour incubation; P. falciparum luciferase growth in erythrocytes, 48 h; Potency, µM (top dose mostly 28.7 µM), without a hit: at the highest dose activity change, negative = inhibition, usual class: inhibitors; 5.9% of 310,000 active; note: potency is the fitted concentration of half-maximal effect; % is set by controls: 0 for no effect and ±100 for the full control effect
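A one-generation exposure of luciferase-tagged malaria parasites in RPMI 1640/Albumax erythrocyte culture, 37 C and 5% CO2. Inhibition is inferred from decreased luminescence after adding detection reagent.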
Shiga inhibitor: A qHTS for Small Molecule Inhibitors of Shiga Toxin | Vero cells, Shiga toxin protein synthesis inhibition reporter | inhibition, % at 38.7 µM | 9.2% of 290,000 active | AID 2315, 2010; in the data active = inhibition mostly above about 28%, no sharp cut-off; inactive = mostly below about 43%; note: 0% is about no effect
An asterisk follows results filed as active; u = inconclusive; x = not tested or not shown; + = active, no number; [ ] = dose if it differs, or a comment. Unless noted, calls come from the whole dose curve; as a rule, active = well fitted inhibition curve with a large enough effect; inconclusive = small, poorly fitted or top-dose-only effect, or another doubt; inactive = no such curve, though single readings can be large or run the other way.

SMILES	HCMV antiviral	CHX counter	Pf growth 96h	HCV inhibitor	Pf growth 48h	Shiga inhibitor
COc1cccc(N=Nc2ccc3cccnc3c2O)c1	-99.6*	29.7*	u	2µM*	x	62.3*
CCOC(=O)Cc1csc(NC(=O)CCN2C(=O)c3cccc([N+](=O)[O-])c3C2=O)n1	-3.5	-4.7	13.1µM*	19.1%	9.1%	-9.7
CC(=O)N1CCN(c2ccccc2NC(=O)c2ccc(-c3cccc([N+](=O)[O-])c3)o2)CC1	6.2	1.0	1.8%	u	u	-5.5
O=C1[C@H](c2ccccc2)[C@@H](c2ccccc2)N1c1ccncc1	-16.3	x	x	-18.4%	x	x
O=C(C[C@H]1C/C=C\CC[C@H](Cc2ccc(F)cc2)C(=O)OCCNC1=O)NCCO	-7.9	x	x	16.3%	x	x
Cn1c(=O)oc2cc(S(=O)(=O)Nc3cccc(F)c3)ccc21	-6.5	-3.7	24.6%	15.3%	6.3%	7.6
Cc1nc2c(-c3ccccc3)c(C)nn2c(N)c1-c1ccccc1	13.3	49.3*	u	u	124.8%	28.6*
Cc1cc(C(=O)NCCC2=CCCCC2)ccc1[N+](=O)[O-]	-4.5	49.3*	42.9%	2.1%	63.4%	96.0*
Cc1ccc(C(C)C)c(OCC(O)CNC2CCCC2)c1 (stereo unspecified)	-5.6	-4.0	-14.7%	0.7%	5.22µM*	-7.8
CCn1c(=O)c2cc(C(=O)N(CC(C)C)CC(C)C)sc2c2ccccc21	-7.8	x	x	x	x	x
Clc1nc(CN2CCOCC2)nc2sc3c(c12)CCC3	-29.2	-2.0	0.0%	-11.5%	6.2%	35.1
Cc1cc2cc(CNC(=S)Nc3ccc(OC(F)F)cc3)ccc2[nH]1	8.3	-3.0	-13.2%	u	-26.0%	-3.6
O=S(=O)(NCC(c1ccco1)N1CCN(c2ccc(F)cc2)CC1)c1cc(F)ccc1F (stereo unspecified)	-3.7	x	x	x	x	x
CC(C)Cc1nc(SCc2cccnc2)c2c(=O)n(C)c(=O)n(C)c2n1	u	6.0	u	10µM*	u	-4.7
Cc1c(C(=O)Nc2ccc(F)c(F)c2)oc2ccc(S(=O)(=O)N3CCCCC3)cc12	-20.3	1.0	x	6.31µM*	13.1µM*	23.7
Cc1ccc(NC(=O)COC(=O)/C=C/c2cccs2)cc1	-19.5	-0.9	9.6%	3.5%	17.3%	-7.0
CCCC(=O)Nc1ccc(NC(=S)NC(=O)c2cccs2)cc1	-0.3	22.0	-2.9%	u	-12.3%	51.1*
CN(C)S(=O)(=O)c1cccc(C(=O)C2=C3SC=C(c4ccccc4)N3CC2)c1	21.7	2.7	3.29µM*	u	-18.7%	12.2
CCCCOC(=O)c1ccc(NC(=O)c2cc(Cl)c(Cl)cc2C(=O)O)cc1	-25.5	32.0*	52.5%[5.75 µM]	12.8%	1.2%	65.6*
Cc1ccc(NC(=O)N2CCc3ccccc32)cc1C	-2.9	31.1*	48.1%	-6.6%	304.9%	97.6*
CCCCOC(=O)CSc1nnc(-c2ccccc2)o1	-8.1	x	x	x	x	x
C#CC(C)(C)NC(=O)c1ccc(-c2ccccc2F)cc1	50.3	30.1*	-17.9%	-10.1%	57.8%	63.7*
O=[N+]([O-])c1cccc(/C=N/Nc2nc(N3CCCCC3)nc(N3CCCCC3)n2)c1	-10.5	-5.0	13.6%	5.62µM*	u	1.4
Cc1nnc(N(C)C(=O)c2ccncc2)s1	0.5	-2.0	16.4%	-5.5%	-5.6%	-17.7
CCC(C)[C@H](NC(=O)OC(C)(C)C)C(=O)NCC1CCC(C(=O)N[C@@H](Cc2ccccc2)C(=O)O)CC1 (stereo partly specified)	-8.9	-1.2	-16.9%	18.4%	u	-7.4
SMILES	HCMV antiviral	CHX counter	Pf growth 96h	HCV inhibitor	Pf growth 48h	Shiga inhibitor
CCc1nn2c(-c3ccco3)ccnc2c1-c1ccc(F)cc1	13.9	x	x	x	x	x
COc1cccc2c(SCC(=O)N/N=C/c3ccc(O)cc3O)cc(C)nc12	58.9	-1.7	43.2%	u	u	-11.0
CN(C)S(=O)(=O)c1ccc(NC(=O)CSc2nc3ccccc3n2-c2ccccc2)cc1	u	-3.0	2.33µM*	u	5.86µM*	-5.8
CCOc1ccccc1NC(=O)C1CCCN(S(=O)(=O)c2ccc(OC)c(C)c2)C1 (stereo unspecified)	-23.7	-2.9	x	u	10.4µM*	-19.5
Cc1ccc2nc(C3CCCCC3)[nH]c2c1	82.3	38.2*	u	3.3%	79.0%	42.2*
COC(=O)c1cc(C)cc(=O)o1	27.8	0.9	63.1%	12.6%	6.2%	10.3
S=C1NC(C23CC4CC(CC(C4)C2)C3)=CC(c2ccc3c(c2)OCO3)N1 (stereo unspecified)	u	7.2	u	u	4.15µM*	7.0
CC(=NCCc1ccccc1)c1c(O)[nH]c(=O)[nH]c1=O	5.9	-0.2	12.0%	2.5%	32.5%	-8.3
Cc1cc(=O)[nH]c(N/N=C/c2ccccn2)n1	-99.9*	13.8*	u	1µM*	2.94µM*	-33.6
COc1ccccc1C(CC(=O)Nc1ccccc1C)c1ccc(OC(C)C)cc1 (stereo unspecified)	-15.8	5.6	u	u	14.7µM*	-8.5
COc1cc(-c2nc3ccc(N4CCN(C)CC4)cc3[nH]2)cc(OC)c1OC	90.8	26.5	3.7µM*	7.94µM*	9.28µM*	48.3
CCc1nnc2c3cnn(-c4ccccc4)c3ncn12	43.3	27.7*	4.7%[5.75 µM]	17.0%	129.7%	67.1*
Cc1ccc2[nH]c(CSc3nnc(NC(=O)c4ccccc4F)s3)cc(=O)c2c1	-11.1	x	x	x	x	x
Cc1nn(C(C)(C)C)c(OC(=O)c2ccc3c(c2)OCO3)c1S(=O)(=O)c1ccccc1	-23.0	37.3*	x	-1.0%	2.2%	45.1
Cc1c(C(=O)N2CCOCC2)c(S(=O)(=O)Nc2ccc(OC(F)(F)F)cc2)c(C)n1C	-32.5	3.9	-15.2%	11.2%	2.4%	-7.0
Cc1cn([C@H]2C[C@H](N=[N+]=[N-])[C@H](CO)O2)c(=O)[nH]c1=O	x	x	9.6%	x	-5.9%	x
O=C1C(c2cccc(Br)c2)N(CCc2ccccc2)C(=O)CN1C1CCCCC1 (stereo unspecified)	42.3	x	x	x	x	x
COc1ccc(C(=O)NCCC2=CCCCC2)cc1OC	41.3	45.9*	97.5%	-3.9%	x	74.5*
COc1cc2c(cc1OC)C(c1cccc(Br)c1)CC(=O)N2 (stereo unspecified)	-28.0	-2.6	u	1.4%	-2.1%	-16.2
COc1ccccc1-c1cnn2c(NCc3ccccc3)cc(C)nc12	119.6	11.8	u	u	-9.6%	33.7
CN1CCN(c2ccc(Cl)cc2NC(=O)C2COc3ccccc3O2)CC1 (stereo unspecified)	86.9	-0.3	2.33µM*	-24.1%	8.28µM*	9.3
CCn1c(C(=O)N2CCc3ccccc3C2)cc2oc3ccccc3c21	-16.6	6.2	211.0%	-28.3%	6.3%	7.2
COc1ccc(N2C(=O)C3C(C2=O)C(C(=O)c2ccc(Cl)cc2)N2CCCC32)cc1 (stereo unspecified)	-60.1*	33.6*	u	4.5%	u	90.3*
CC(=C/c1ccccc1)/C=N/NC(=O)c1cccs1	-21.6	35.6*	-66.4%	-1.2%	254.4%	78.2*
CN1CCN(C(CNC(=O)C(=O)NC2CCCC2)c2ccc(F)cc2)CC1 (stereo unspecified)	-32.5	x	2.8%	8.8%	-0.9%	x

Screens: PubChem, National Center for Advancing Translational Sciences (NCATS)
